From PubChem BioAssay
The source made the active and inactive calls. Unless noted, the rule behind the calls is not given here.

How the values were obtained:
[1] = test system: XIP peptide (Xip251-270) binding; assay: XIP fragment 251-270 binding compounds – biochemical, small-molecule microarray, fluorescence 635/667 nm, 0.1 µg/mL protein, primary screen (AID 1182); conditions: fluorescent protein binding, 635 nm, higher = more signal, called active from +8 up or from −8 down
XIP peptide (Xip251-270) = assay: compounds binding XIP fragment 251-270 – biochemical, small-molecule microarray, fluorescence 635/667 nm, 0.5 µg/mL protein, primary screen (AID 1183); conditions: fluorescence 635 nm, higher = more signal
[2] = blood-stage malaria parasite viability loss – strain 3D7, DAPI fluorescence, 100 nL, primary screen (AID 1184);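 note: parasites grown inside human red blood cells in medium with human serum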; conditions: P. falciparum 3D7 growth, 3 d, higher = more signal
[3] = biological target: Homeobox protein Hox-A13 (Mus musculus) (UniProt Q62424); assay: disruptors of Hoxa13 oligonucleotide interaction – biochemical, fluorescence polarization, labeled oligonucleotide, primary screen (AID 1185); conditions: Hoxa13:DNA binding, 15 min, higher = more signal, called active from +8 up or from −8 down
Chain of Homeobox protein Hox-A13 (Mus musculus) (Q62424 whole entry, looked up): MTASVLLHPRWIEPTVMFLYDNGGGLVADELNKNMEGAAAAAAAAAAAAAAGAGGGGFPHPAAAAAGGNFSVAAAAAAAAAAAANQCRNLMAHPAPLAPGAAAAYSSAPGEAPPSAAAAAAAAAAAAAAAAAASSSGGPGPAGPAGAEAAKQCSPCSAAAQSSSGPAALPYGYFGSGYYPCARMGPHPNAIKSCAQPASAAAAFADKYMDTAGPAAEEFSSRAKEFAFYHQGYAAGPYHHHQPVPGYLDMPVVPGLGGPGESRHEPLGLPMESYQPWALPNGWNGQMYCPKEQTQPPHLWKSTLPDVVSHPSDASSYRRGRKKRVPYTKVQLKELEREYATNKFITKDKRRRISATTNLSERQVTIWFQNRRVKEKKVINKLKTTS

[4] = blockers of DNA damage checkpoint Chk1 activation – imaging, HeLa, hydroxyurea, phospho-Chk1 antibody, percent positive cells, primary screen (AID 1186); conditions: hydroxyurea-induced phospho-Chk1 immunofluorescence imaging, higher = more signal
[5] = blockers of DNA damage checkpoint Chk1 activation – imaging, HeLa, hydroxyurea, phospho-Chk1 nuclear intensity, primary screen (AID 1187); conditions: hydroxyurea-induced phospho-Chk1 immunofluorescence imaging, higher = more signal

Structure (SMILES)	composite z-score [1]	composite z-score (XIP peptide (Xip251-270))	z-score [2]	z-score [3]	z-score [4]	z-score [5]
Cc1ccc(C(C)CC(O)C2C=CC3C(=O)NC(=O)C3N2Nc2ccccn2)o1 (stereo not drawn)	0.673 (inactive)	0.881	0.281	-2.14 (inactive)	0.333 (inactive)	0.0304 (inactive)
CCOC(=O)C1=CC[C@@H](c2ccccc2)N(S(=O)(=O)c2ccc(C)cc2)[C@H]1c1ccc(C#N)cc1	0.432 (inactive)	0.728	-1.95	0.426 (inactive)	0.972 (inactive)	0.136 (inactive)
CCCNC(=O)[C@@]1(C)c2ccccc2C(=O)N(Cc2ccc(OC(F)(F)F)cc2)[C@H]1c1ccc(CO)cc1	0.689 (inactive)	0.794	-0.775	-3.32 (inactive)	-0.374 (inactive)	-0.473 (inactive)
CC(C)C[C@@H]1NC(=O)[C@@H]2C[C@H](C(=O)NCCCCN(C)C)[C@H](c3ccc(O)cc3)N2C1=O	-0.0862 (inactive)	0.937	-0.06	-1.49 (inactive)	0.326 (inactive)	0.219 (inactive)
CC(C)N1C(=O)c2ccccc2[C@](C)(C(=O)NCCCN(C)C)[C@@H]1c1ccc(CO)cc1	0.289 (inactive)	0.431	0.191	-1.73 (inactive)	0.0165 (inactive)	0.149 (inactive)
CN(C)CCCC[C@@H]1NC(=O)[C@@H]2C[C@H](C(=O)NCc3ccc(F)cc3)[C@H](c3cccc(OCCO)c3)N2C1=O	0.658 (inactive)	0.813	-0.459	-3.36 (inactive)	0.445 (inactive)	0.314 (inactive)
CC1CC/C=C\[C@H]2OC34C=CCN(Cn5nnc6ccccc65)C(=O)[C@H]3N(CCCO)C(=O)[C@@H]4C2C(=O)O1 (stereo partly drawn)	0.75 (inactive)	0.13	-0.0633	-5.65 (inactive)	-0.86 (inactive)	-0.909 (inactive)
O=C1C2C=CC(C(O)C3CC=CCC3)N(n3cnnc3)C2C(=O)N1Cc1ccccc1 (stereo not drawn)	0.887 (inactive)	-0.0517	0.017	-3.36 (inactive)	0.518 (inactive)	-0.603 (inactive)
CCCC[C@@H]1C[C@H]1[C@@H](NC(=O)c1ccccc1)c1ccccc1	-0.33 (inactive)	-0.302	0.328	-1.46 (inactive)	0.072 (inactive)	-0.0583 (inactive)
O=C1OCCC=C[C@H]2OC34C=CCN(c5ccc6ccccc6c5)C(=O)[C@H]3N(CCCCCCO)C(=O)[C@@H]4C12 (stereo partly drawn)	-0.0517 (inactive)	0.79	0.0888	-5.18 (inactive)	0.183 (inactive)	0.399 (inactive)
CC(C)N1C(=O)c2ccccc2[C@](C)(C(=O)NC2CC2)[C@@H]1c1ccc(CO)cc1	-0.318 (inactive)	0.0807	-0.335	-1.64 (inactive)	-0.119 (inactive)	0.0866 (inactive)
C=CCNC(=O)[C@H]1[C@@H]2C(=O)O[C@@H](c3ccccc3)[C@@H](c3ccccc3)N2[C@@H](c2ccc(O)cc2)[C@]12C(=O)Nc1ccc(C#Cc3ccc(OC)cc3)cc12	0.292 (inactive)	0.779	-0.785	-1.91 (inactive)	0.0407 (inactive)	0.277 (inactive)
COC(=O)[C@@]1(Cc2ccc(OC)cc2)[C@H]2c3cc(C(=O)N(C)C)n(Cc4ccc(OC)c(OC)c4)c3C[C@H]2CN1C(=O)c1ccccc1	0.811 (inactive)	0.696	-1.47	-4.3 (inactive)	-0.225 (inactive)	0.305 (inactive)
CN(C)CCCCCCNC(=O)[C@@H]1C[C@@H]2C(=O)NCC(=O)N2[C@@H]1c1cccc(OCCO)c1	0.096 (inactive)	0.851	0.331	-2.07 (inactive)	0.491 (inactive)	0.797 (inactive)
O=C1C2C=CC(C(O)c3cccc4ccccc34)N(n3cnnc3)C2C(=O)N1Cc1ccccc1 (stereo not drawn)	-0.0195 (inactive)	-0.633	-0.206	-1.86 (inactive)	0.993 (inactive)	-0.055 (inactive)
Cc1ccc(S[C@]2(C(=O)NCC(F)(F)F)CC(=O)N(C3Cc4ccccc4C3)[C@@H]2c2ccc(CO)cc2I)cc1	0.448 (inactive)	-0.273	0.178	-2.85 (inactive)	0.0501 (inactive)	0.637 (inactive)
Cc1ccc(S[C@]2(C(=O)NCC(C)C)CC(=O)N(Cc3ccccc3)[C@@H]2c2ccc(CO)cc2)cc1	1.34 (inactive)	0.404	-0.894	-2.95 (inactive)	0.306 (inactive)	-0.141 (inactive)
C=CCOC(=O)[C@@H]1[C@H]2C(=O)O[C@H](c3ccccc3)[C@H](c3ccccc3)N2[C@H](c2ccc(OCCOC(=O)[C@H]3C[C@H]4C(=O)N[C@@H](Cc5ccccc5)C(=O)N4[C@H]3c3ccc(O)cc3)cc2)[C@@]12C(=O)Nc1ccc(I)cc12	2.09 (inactive)	0.81	0.265	6.27 (inactive)	-0.177 (inactive)	-0.343 (inactive)
COCCOC(=O)N1C(=O)[C@@]2(c3cc(C#CC4(O)CCCCCC4)ccc31)[C@H](c1ccc(O)cc1)N1[C@H](c3ccccc3)[C@H](c3ccccc3)OC(=O)[C@H]1[C@@H]2C(=O)N1CCc2cc(OC)c(OC)cc2C1	-0.455 (inactive)	0.839	0.0635	-0.954 (inactive)	-0.404 (inactive)	-0.466 (inactive)
O=c1cccc(-c2ccc3ccccc3c2)o1	-0.644 (inactive)	-0.688	1	-1 (inactive)	-0.319 (inactive)	-0.587 (inactive)
COc1ccc([Si](C)(C)[C@H]2[C@H](CCO)O[C@@]3(C(=O)N(Cc4ccccc4)c4ccc(N5C(=O)COc6ccccc65)cc43)[C@@H]2C)cc1	0.577 (inactive)	0.473	-1.09	-0.771 (inactive)	-0.584 (inactive)	-0.791 (inactive)
COCCOC(=O)N1C(=O)[C@@]2(c3cc(C#Cc4ccc(OC)cc4)ccc31)[C@H](c1ccc(OCCO)cc1)N1[C@H](c3ccccc3)[C@H](c3ccccc3)OC(=O)[C@H]1[C@@H]2C(=O)N1CCc2cc(OC)c(OC)cc2C1	0.179 (inactive)	0.592	-1.85	3.38 (inactive)	-0.329 (inactive)	-0.456 (inactive)

Structure (SMILES)	composite z-score [1]	composite z-score (XIP peptide (Xip251-270))	z-score [2]	z-score [3]	z-score [4]	z-score [5]
C=C(COC)C(=O)CC[C@H](OC(=O)c1cccnc1)c1ccccc1OCCO	-0.0123 (inactive)	0.444	-3.02	-4.46 (inactive)	0.735 (inactive)	0.565 (inactive)
CN1C(=O)C2C(C1=O)C1C=C(c3ccc(CO)cc3)C2C(C2CC2)N1Cc1sc2ccccc2c1Cl (stereo not drawn)	0.406 (inactive)	0.745	-1.9	-3.23 (inactive)	0.21 (inactive)	0.442 (inactive)
C=CC[C@]1(C(=O)NCCN2CCOCC2)N=C(c2ccc(OCCCO)cc2)O[C@H]1c1ccccc1N=[N+]=[N-]	3.25 (inactive)	0.819	-2.27	-3.35 (inactive)	-0.56 (inactive)	-0.265 (inactive)
C[C@]1(C(=O)NCC(F)(F)F)c2ccccc2C(=O)N(Cc2cc(F)cc(C(F)(F)F)c2)[C@H]1c1ccc(CO)cc1	0.362 (inactive)	0.473	-1.31	-3.68 (inactive)	0.305 (inactive)	0.388 (inactive)
COC(=O)[C@@]1(Cc2ccc(OC)cc2)[C@H]2c3cc(C(=O)N4CCCC4)n(CCN4CCOCC4)c3C[C@H]2CN1C(=O)c1ccccc1	1.11 (inactive)	0.0956	-1.17	-5.18 (inactive)	0.778 (inactive)	0.485 (inactive)
[N-]=[N+]=NCc1ccccc1[C@@H]1OC(c2ccc(OCCCO)cc2)=N[C@]1(Cc1ccccc1N=[N+]=[N-])C(N)=O	0.411 (inactive)	0.785	-1.63	-3.75 (inactive)	0.135 (inactive)	0.278 (inactive)
CO[C@H]1O[C@H](CO)[C@@H](OC(=O)Nc2ccc3c(c2)OCO3)[C@H](OC(=O)Nc2ccc3c(c2)OCO3)[C@H]1OC(=O)Nc1ccc2c(c1)OCO2	2.3 (inactive)	0.842	-2.1	-4.78 (inactive)	-0.134 (inactive)	0.245 (inactive)
C=CCN1C(=O)[C@]2(Cc3ccccc31)N=C(c1ccc(OCCCO)cc1)O[C@@H]2c1ccccc1	0.526 (inactive)	0.791	-2.07	-4.97 (inactive)	-0.149 (inactive)	0.0449 (inactive)
CCOC(=O)C1=CC[C@@H](c2cccc(Cl)c2)N(S(=O)(=O)c2ccc(C)cc2)[C@H]1c1ccc(C#N)cc1	0.197 (inactive)	0.73	-2.12	1.05 (inactive)	0.645 (inactive)	-0.118 (inactive)
C=C(C)[C@@H]1CC=C(C(O)C2C=CC3C(=O)N(Cc4ccccc4)C(=O)C3N2n2cnnc2)CC1 (stereo partly drawn)	-0.137 (inactive)	0.3	-1.03	-1.35 (inactive)	-0.0789 (inactive)	0.265 (inactive)
CCCC[C@@H]1C[C@H]1[C@@H](NC(=O)c1ccccc1)c1ccc(-c2ccccc2)cc1	0.397 (inactive)	-0.0572	-0.0371	-3.63 (inactive)	-0.0528 (inactive)	0.215 (inactive)
COc1ccc([Si](C)(C)[C@H]2[C@H](CC(=O)N3CCC[C@H]3CO)O[C@@]3(C(=O)N(Cc4cccc(N5CCC5=O)c4)c4ccccc43)[C@@H]2C)cc1	0.185 (inactive)	0.543	-2.04	-3.58 (inactive)	0.307 (inactive)	0.429 (inactive)
COC(=O)c1c2oc(c1C(=O)OC)C(=O)N[C@H](Cc1ccccc1)Cn1nncc1C1(CCCCC1)NC(=O)N[C@H](CO)CC2	0.152 (inactive)	-0.0356	1.06	-2.22 (inactive)	-0.971 (inactive)	-0.939 (inactive)
C=C(CCCC)C(=O)CC[C@H](OC(=O)c1ccccc1-c1ccccc1C(=O)O)c1ccc(CO)o1	0.556 (inactive)	0.582	-0.714	-6.05 (inactive)	-0.131 (inactive)	-0.23 (inactive)
C=CC[C@@]1(C(=O)NCCN2CCOCC2)N=C(c2ccc(OCCCO)cc2)O[C@@H]1c1ccccc1CN=[N+]=[N-]	1.21 (inactive)	0.818	-2.13	-1.05 (inactive)	-0.336 (inactive)	-0.254 (inactive)
C=CCOC(=O)[C@H]1[C@@H]2C(=O)O[C@@H](c3ccccc3)[C@@H](c3ccccc3)N2[C@@H](c2ccc(OCCOC(=O)[C@H]3C[C@H]4C(=O)N[C@@H](CCCC[N+](C)(C)C)C(=O)N4[C@H]3c3ccc(O)cc3)cc2)[C@]12C(=O)Nc1ccccc12	-0.436 (inactive)	0.487	1.04	6.97 (inactive)	-0.179 (inactive)	-0.219 (inactive)
CC(C)(C)OC(=O)CC[C@@]1(C(N)=O)N=C(c2ccc(OCCCO)cc2)O[C@@H]1c1ccccc1N=[N+]=[N-]	0.0344 (inactive)	0.839	-0.338	-6.23 (inactive)	-0.244 (inactive)	-0.0977 (inactive)
O=C1OCC=C[C@H]2OC34C=CCN(c5ccc6ccccc6c5)C(=O)[C@H]3N(CCO)C(=O)[C@@H]4[C@@H]12 (stereo partly drawn)	0.594 (inactive)	0.605	0.666	-5.78 (inactive)	0.0775 (inactive)	0.219 (inactive)
CN1C(=O)C2C(C1=O)C1C=C(c3ccc(CO)cc3)C2C(C2CC2)N1Cc1cc2c(cc1Br)OCO2 (stereo not drawn)	2.71 (inactive)	0.832	-2.16	-4.5 (inactive)	-0.369 (inactive)	-0.327 (inactive)
COc1ccc(C#Cc2ccc3c(c2)[C@]2(C(=O)N3)[C@H](C(=O)N3CCc4cc(OC)c(OC)cc4C3)[C@H]3C(=O)O[C@H](c4ccccc4)[C@H](c4ccccc4)N3[C@@H]2c2ccc(OCCO)cc2)cc1	0.53 (inactive)	0.598	-1.36	-2.71 (inactive)	-0.122 (inactive)	2.93 (inactive)
Cc1ccc(N2C(=O)c3ccccc3[C@@H](C(=O)NCC(C)C)[C@@H]2c2ccc(CO)cc2)nc1	0.184 (inactive)	0.934	0.524	-0.985 (inactive)	-0.275 (inactive)	-0.387 (inactive)
